Where a name gives a salt, the structure may show the parent alone. ± gives the standard deviation or the standard deviation of the averaged measurements.

The values below come from the supplement of paper PMC7366291.

Holding throughout (details): 25 µM; exposure: 24-48 hpf
Experiment [1] deals with Danio rerio Tg(wt1b:EGFP) embryo, pronephros. The experiment can be described thus: glomerular separation, fold change vs DMSO control; higher = glomeruli further apart (abnormal). In outline:
(§1)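 From 24 to 48 hpf, at 28.5°C, dechorionated Tg(wt1b:EGFP) zebrafish embryos sat in HEPES-buffered E3 with 0.003% PTU carrying 25 μM compound and 0.5% DMSO. Their pronephroi were imaged dorsally in 96-well plates filled with agarose, using 470 nm light and 10 z-slices. A Fiji macro measured distances and angles between 16 reference points that were set manually on maximum projections, and any value more than 2 SD from its feature mean was excluded. Features are expressed as fold change relative to the mean of DMSO-treated embryos imaged on the same day.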

For experiment [2] the test system is unchanged. The experiment can be described thus: glomerular width (mean of left and right), fold change vs DMSO control; higher = wider glomerulus. The essentials:
as §1

The test system is the same in experiment [3]. The experiment can be described thus: fraction of imaged embryos annotated as normal kidney; higher = less nephrotoxic; extreme values may be limits of the assay. In outline: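 From 24 to 48 hpf at 28.5°C, dechorionated Tg(wt1b:EGFP) zebrafish embryos in 12-well plates were kept in 5 mM HEPES-buffered E3 with 0.003% PTU, 0.5% DMSO and 25 μM compound. Pronephroi were imaged by widefield fluorescence at 470 nm and judged by eye from maximum projections. Reported is the proportion of embryos per treatment in the normal-kidney category.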

For experiment [4] the test system is unchanged. The experiment can be described thus: pronephric angle neck segment to proximal convoluted tubule (mean of left and right), fold change vs DMSO control; higher = larger pronephric angle. The essentials:
as §1

`NCCc1c[nH]c2ccc(O)cc12` [Serotonin hydrochloride]: the glomerular separation in experiment [1] was found to be 1.61 ± 1.2. In experiment [2], this compound yielded a glomerular width of 0.902 ± 0.038. Moreover, the “fraction of imaged embryos annotated as normal kidney” value (“fraction of imaged embryos annotated” below) in experiment [3] turned out to be 0.667. Besides, the “pronephric angle neck segment” value in experiment [4] came out at 1.064 ± 0.007.
In turn, `O[C@@H]1CCCC[C@H]1N1CCC(c2ccccc2)CC1` [L(-)-vesamicol hydrochloride] came in with a glomerular separation in experiment [1] of 1.01 ± 0.55. In experiment [2], this compound gave a glomerular width of 0.955 ± 0.032. The “fraction of imaged embryos annotated” value in experiment [3] came out at 0.917. In experiment [4], the “pronephric angle neck segment” value is 1.01 ± 0.075.
In experiment [1], `CN[C@@H]1C[C@@H](c2ccc(Cl)c(Cl)c2)c2ccccc21` [Indatraline hydrochloride] displayed a glomerular separation of 0.788 ± 0.28. In experiment [2], this compound gave a glomerular width of 1.04 ± 0.011. Moreover, the “fraction of imaged embryos annotated” value in experiment [3] stood at 0.833. Also, in experiment [4], the “pronephric angle neck segment” value amounted to 0.9756 ± 0.0089.
In experiment [1], `CCCC(C)C1(CC)C(=O)NC(=O)NC1=O` (centres undefined) [Pentobarbital] gave a glomerular separation of 1.63 ± 0.87. In experiment [2], this compound gave a glomerular width of 0.987 ± 0.044. Moreover, the “fraction of imaged embryos annotated” value in experiment [3] came to 0.667. The “pronephric angle neck segment” value in experiment [4] is 1.214 ± 0.0019.
The matching figures for `CCC(=O)O[C@H]1CC[C@H]2[C@@H]3CCC4=CC(=O)CC[C@]4(C)[C@H]3CC[C@]12C` [Testosterone propionate]: 1.12 ± 0.46, 1.03 ± 0.035, 0.75 and 0.9686 ± 0.0074.
The matching figures for `CC[C@@H](C(N)=O)N1CCCC1=O` [Levetiracetam]: 0.937 ± 0.41, 1.04 ± 0.041, 0.917 and 1.011 ± 0.0044.
The matching figures for `CN(C)C(=O)Oc1ccc[n+](C)c1` [Pyridostigmine iodide]: 1.26 ± 0.35, 0.982 ± 0.096, 0.917 and 1.03 ± 0.013.
As for `C[N+]12CCC(CC1)C(OC(=O)C(O)(c1ccccc1)c1ccccc1)C2` (centres undefined) [Clidinium bromide], in experiment [1], the glomerular separation is 0.83 ± 0.32. In experiment [2], the glomerular width was 0.982 ± 0.1. In addition, the “fraction of imaged embryos annotated” value in experiment [3] turned out to be 0.917. The “pronephric angle neck segment” value in experiment [4] turned out to be 0.967 ± 0.022.
The matching figures for `C[C@]12CC[C@H](O)C[C@H]1CC[C@@H]1[C@@H]2CC[C@]2(C)[C@@H](C3=CC(=O)OC3)CC[C@]12O` [Digitoxigenin]: 1.38 ± 0.71, 1.0869 ± 0.00048, 0.667 and 1.03 ± 0.066.
The compound `CCCN1C[C@H](CSC)C[C@@H]2c3cccc4[nH]cc(c34)C[C@H]21` [Pergolide mesylate] returned a glomerular separation in experiment [1] of 1.26 ± 0.37. In addition, the glomerular width in experiment [2] worked out at 1.01 ± 0.019. The “fraction of imaged embryos annotated” value in experiment [3] was 1. For the same compound, in experiment [4], the “pronephric angle neck segment” value worked out at 0.997 ± 0.029.
In experiment [1], `CNC(C)(C)Cc1ccccc1` [Mephentermine hemisulfate] gave a glomerular separation of 0.946 ± 0.41. The glomerular width in experiment [2] came to 1.08 ± 0.036. In experiment [3], the “fraction of imaged embryos annotated” value stood at 1. Besides, the “pronephric angle neck segment” value in experiment [4] came to 0.991 ± 0.081.
As for `C[C@@]12N[C@@H](Cc3ccccc31)c1ccccc12` [(-)-MK 801 hydrogen maleate], the glomerular separation in experiment [1] was 1.02 ± 0.29. This compound also returned a glomerular width in experiment [2] of 1.034 ± 0.0098. Besides, the “fraction of imaged embryos annotated” value in experiment [3] came out at 1. For the same compound, in experiment [4], the “pronephric angle neck segment” value was 1.02 ± 0.069.
The matching figures for `CN1C[C@H](C(=O)N[C@]2(C)O[C@@]3(O)[C@@H]4CCCN4C(=O)[C@H](Cc4ccccc4)N3C2=O)C[C@@H]2c3cccc4[nH]cc(c34)C[C@H]21` [Dihydroergotamine tartrate]: 1.15 ± 0.56, 1.0661 ± 0.00016, 0.833 and 0.948 ± 0.015.
On the same counts, the results for `CCC1(c2ccc(N)cc2)CCC(=O)NC1=O` (centres undefined) [Glutethimide, para-amino] are 1.05 ± 0.27, 1.04 ± 0.036, 0.667 and 1.05 ± 0.021.
In experiment [1], `O=c1[nH]c2ccccc2n1CCCN1CCC(n2c(=O)[nH]c3cc(Cl)ccc32)CC1` [Domperidone] had a glomerular separation of 0.857 ± 0.34. The same compound gave a glomerular width in experiment [2] of 1.03 ± 0.08. For the same compound, the “fraction of imaged embryos annotated” value in experiment [3] was 0.818. The “pronephric angle neck segment” value in experiment [4] came to 0.963 ± 0.041.
On the same counts, the results for `CCC1(CC)C(=O)C=CNC1=O` [Pyrithyldione] are 0.785 ± 0.31, 1.034 ± 0.0093, 0.727 and 0.9934 ± 0.0041.
In experiment [1], `CC(Cc1ccccc1)NCCC(c1ccccc1)c1ccccc1` (centres undefined) [Prenylamine lactate] returned a glomerular separation of 1.05 ± 0.22. In experiment [2], the glomerular width worked out at 1.07 ± 0.071. For the same compound, the “fraction of imaged embryos annotated” value in experiment [3] turned out to be 0.727. The “pronephric angle neck segment” value in experiment [4] is 0.953 ± 0.032.
The matching figures for `CCC1(c2cccc(O)c2)CCCCN(C)C1` (centres undefined) [Meptazinol hydrochloride]: 1.01 ± 0.35, 0.967 ± 0.024, 0.917 and 0.984 ± 0.06.
On the same counts, the results for `CCC(COC(=O)c1cc(OC)c(OC)c(OC)c1)(c1ccccc1)N(C)C` (centres undefined) [Trimebutine] are 0.875 ± 0.36, 0.9518 ± 0.0092, 0.917 and 1.01 ± 0.012.
In experiment [1], `CC(C)(C)NCC(O)c1cc(Cl)c(N)c(Cl)c1` (centres undefined) [Clenbuterol hydrochloride] returned a glomerular separation of 1.04 ± 0.33. Moreover, in experiment [2], the glomerular width was 1.08 ± 0.032. The “fraction of imaged embryos annotated” value in experiment [3] stood at 0.75. Besides, the “pronephric angle neck segment” value in experiment [4] came out at 1 ± 0.067.
The matching figures for `CC(CCc1ccccc1)NC(C)C(O)c1ccc(O)cc1` (centres undefined) [Nylidrin]: 0.871 ± 0.34, 1.02 ± 0.035, 0.917 and 1 ± 0.02.
Take `CC(C)C[C@H]1C(=O)N2CCC[C@H]2[C@]2(O)O[C@](NC(=O)[C@@H]3C=C4c5cccc6[nH]c(Br)c(c56)C[C@H]4N(C)C3)(C(C)C)C(=O)N12` [Bromocryptine mesylate]: in experiment [1], the glomerular separation was 1.01 ± 0.34. In experiment [2], the glomerular width was determined as 1.12 ± 0.012. Further, in experiment [3], the “fraction of imaged embryos annotated” value stood at 0.833. For the same compound, the “pronephric angle neck segment” value in experiment [4] was 0.985 ± 0.022.
On the same counts, the results for `COc1ccc(C(CN(C)C)C2(O)CCCCC2)cc1` (centres undefined) [Venlafaxine] are 0.684 ± 0.13, 1.023 ± 0.0059, 0.917 and 0.925 ± 0.013.
The matching figures for `COc1cccc(C2(O)CCCCC2CN(C)C)c1` (centres undefined) [Tramadol hydrochloride]: 0.728 ± 0.23, 0.989 ± 0.021, 0.833 and 0.9988 ± 0.0034.
The matching figures for `CCn1cc(C(=O)O)c(=O)c2cc3c(cc21)OCO3` [Oxolinic acid]: 0.66 ± 0.37, 1.06 ± 0.096, 0.583 and 0.799 ± 0.024.
In turn, `C[C@]12CC[C@@H](O)C[C@@H]1CC[C@@H]1[C@@H]2CC[C@]2(C)C(=O)CC[C@@H]12` [Androsterone] came in with a glomerular separation in experiment [1] of 0.907 ± 0.17. This compound displayed a glomerular width in experiment [2] of 0.991 ± 0.038. Further, the “fraction of imaged embryos annotated” value in experiment [3] came out at 0.75. Further, the “pronephric angle neck segment” value in experiment [4] was 0.999 ± 0.015.
